# Screening data from PubChem.
# The full list was thinned out, with hits kept by preference.
# Pf apPOL inh: Pf-apPOL DNA polymerase inhibition; Recombinant Pf-apPOL, molecular beacon fluorescence, 1.5 h; inhibition, % at 10 µM; 210,000 tested, 0.25% active
# mHTT CaM bind: mHTT-calmodulin interaction abrogation. inhibition, % at 15 µM. P42858. 190,000 tested, 3.6% active. AlphaScreen His-mHTT/GST-CaM binding, luminescence
# Target sequence (P42858 whole entry, looked up, change not shown): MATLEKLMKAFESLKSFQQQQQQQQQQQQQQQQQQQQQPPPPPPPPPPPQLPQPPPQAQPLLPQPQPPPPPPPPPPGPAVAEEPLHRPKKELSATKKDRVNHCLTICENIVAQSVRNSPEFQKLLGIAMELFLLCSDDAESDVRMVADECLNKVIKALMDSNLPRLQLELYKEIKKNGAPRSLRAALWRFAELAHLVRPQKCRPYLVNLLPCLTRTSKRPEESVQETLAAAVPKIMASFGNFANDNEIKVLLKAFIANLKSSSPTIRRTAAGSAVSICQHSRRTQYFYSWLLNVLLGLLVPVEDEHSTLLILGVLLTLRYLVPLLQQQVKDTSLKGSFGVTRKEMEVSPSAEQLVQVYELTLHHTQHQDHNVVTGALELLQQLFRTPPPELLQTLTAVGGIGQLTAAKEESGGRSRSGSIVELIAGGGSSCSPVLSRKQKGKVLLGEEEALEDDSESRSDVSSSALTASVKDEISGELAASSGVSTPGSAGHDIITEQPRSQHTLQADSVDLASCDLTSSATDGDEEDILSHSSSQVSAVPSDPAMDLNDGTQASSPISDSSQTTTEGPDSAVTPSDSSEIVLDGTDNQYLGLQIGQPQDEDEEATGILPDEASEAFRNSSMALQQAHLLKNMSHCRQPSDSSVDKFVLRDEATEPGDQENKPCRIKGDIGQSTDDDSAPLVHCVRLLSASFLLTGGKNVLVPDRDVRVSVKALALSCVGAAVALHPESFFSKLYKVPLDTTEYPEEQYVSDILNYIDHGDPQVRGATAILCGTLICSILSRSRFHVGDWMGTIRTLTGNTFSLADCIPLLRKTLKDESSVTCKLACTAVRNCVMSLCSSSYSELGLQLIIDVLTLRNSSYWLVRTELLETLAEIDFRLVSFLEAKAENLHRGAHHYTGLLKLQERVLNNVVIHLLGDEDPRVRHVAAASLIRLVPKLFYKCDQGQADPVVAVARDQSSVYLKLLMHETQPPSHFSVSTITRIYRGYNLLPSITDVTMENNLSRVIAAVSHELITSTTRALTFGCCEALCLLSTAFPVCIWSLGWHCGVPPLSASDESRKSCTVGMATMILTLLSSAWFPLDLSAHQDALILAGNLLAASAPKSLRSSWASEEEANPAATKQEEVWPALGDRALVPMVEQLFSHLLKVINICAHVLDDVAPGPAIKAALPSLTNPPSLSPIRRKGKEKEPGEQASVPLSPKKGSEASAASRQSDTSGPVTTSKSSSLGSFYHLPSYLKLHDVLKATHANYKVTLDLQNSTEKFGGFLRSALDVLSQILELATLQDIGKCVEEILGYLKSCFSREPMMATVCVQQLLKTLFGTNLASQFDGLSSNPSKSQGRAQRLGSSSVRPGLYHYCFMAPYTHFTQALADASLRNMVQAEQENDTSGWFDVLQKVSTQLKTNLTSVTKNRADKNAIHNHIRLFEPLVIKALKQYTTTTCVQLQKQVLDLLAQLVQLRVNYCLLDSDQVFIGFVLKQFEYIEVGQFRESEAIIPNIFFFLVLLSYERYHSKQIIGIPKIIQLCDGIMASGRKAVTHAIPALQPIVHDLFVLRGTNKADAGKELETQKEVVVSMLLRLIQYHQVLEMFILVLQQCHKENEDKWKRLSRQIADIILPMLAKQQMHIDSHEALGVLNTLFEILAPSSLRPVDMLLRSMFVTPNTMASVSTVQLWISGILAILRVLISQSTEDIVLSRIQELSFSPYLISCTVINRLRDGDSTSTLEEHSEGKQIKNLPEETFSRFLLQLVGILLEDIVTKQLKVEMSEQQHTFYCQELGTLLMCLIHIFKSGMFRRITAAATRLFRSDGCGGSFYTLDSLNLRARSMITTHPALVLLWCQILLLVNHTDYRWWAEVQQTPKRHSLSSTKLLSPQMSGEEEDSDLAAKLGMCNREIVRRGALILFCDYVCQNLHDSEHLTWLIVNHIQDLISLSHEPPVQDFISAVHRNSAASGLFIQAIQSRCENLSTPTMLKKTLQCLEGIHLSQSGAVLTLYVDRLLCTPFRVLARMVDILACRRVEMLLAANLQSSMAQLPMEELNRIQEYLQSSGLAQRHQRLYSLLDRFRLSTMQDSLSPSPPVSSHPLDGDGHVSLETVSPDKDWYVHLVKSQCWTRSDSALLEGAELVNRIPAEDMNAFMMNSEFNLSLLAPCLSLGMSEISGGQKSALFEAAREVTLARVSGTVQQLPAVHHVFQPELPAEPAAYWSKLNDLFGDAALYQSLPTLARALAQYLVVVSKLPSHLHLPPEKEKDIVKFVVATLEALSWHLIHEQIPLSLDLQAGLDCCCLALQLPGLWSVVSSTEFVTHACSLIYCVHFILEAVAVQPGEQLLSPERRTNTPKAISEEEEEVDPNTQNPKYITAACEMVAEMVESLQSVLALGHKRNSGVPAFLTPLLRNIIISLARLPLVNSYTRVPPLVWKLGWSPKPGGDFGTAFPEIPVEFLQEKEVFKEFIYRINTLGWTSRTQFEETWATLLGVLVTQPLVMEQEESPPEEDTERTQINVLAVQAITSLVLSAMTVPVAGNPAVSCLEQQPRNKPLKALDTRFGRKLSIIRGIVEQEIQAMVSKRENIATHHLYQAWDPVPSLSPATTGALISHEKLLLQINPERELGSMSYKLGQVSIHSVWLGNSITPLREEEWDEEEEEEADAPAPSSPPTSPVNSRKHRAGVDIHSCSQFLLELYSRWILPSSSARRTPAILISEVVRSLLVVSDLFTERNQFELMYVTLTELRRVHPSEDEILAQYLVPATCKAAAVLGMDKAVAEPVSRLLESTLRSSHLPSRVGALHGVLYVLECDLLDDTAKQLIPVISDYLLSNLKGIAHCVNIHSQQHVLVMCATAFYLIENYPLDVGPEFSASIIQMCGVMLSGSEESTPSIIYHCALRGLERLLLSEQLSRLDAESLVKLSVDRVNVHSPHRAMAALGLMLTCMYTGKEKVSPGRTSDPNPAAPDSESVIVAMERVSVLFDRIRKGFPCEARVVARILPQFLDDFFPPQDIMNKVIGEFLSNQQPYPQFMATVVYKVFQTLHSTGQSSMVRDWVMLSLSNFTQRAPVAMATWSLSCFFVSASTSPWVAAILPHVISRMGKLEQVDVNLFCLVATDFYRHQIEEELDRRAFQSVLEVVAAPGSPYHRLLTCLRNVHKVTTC
# Numbers stand for hits; n = inactive; x = no result shown. Rule as the data show it: active = inhibition above about 50%; inactive = the rest.
SMILES,Pf apPOL inh,mHTT CaM bind
N#Cc1c(SCC(=O)Nc2nccs2)sc2c(O)cc(=O)[nH]c12,x,51.5
COc1ccc(CN2CCc3nc(N4CCN(c5ccc(F)cc5)CC4)ncc3C2)cc1,n,n
Cc1cccc(N2CCN(C(=O)c3ccc4c(c3)N(C)C(=O)C3CCCCN43)CC2)c1C (stereo not given),n,55
COc1ccc(NCc2ccccc2[N+](=O)[O-])cc1OC,n,64
Nc1cccc(-c2nc3ccc(-c4ccc5nc(-c6cccc(N)c6)[nH]c5c4)cc3[nH]2)c1,n,97
COc1ccc2c(c1)CN(c1ccc(C)c(Cl)c1)CO2,n,77.0
O=C(c1ccc(F)cc1)N1CCC(CCNS(=O)(=O)c2cccc3cccnc23)CC1,n,n
O=C1OCCN1C(=O)[C@H]1[C@H](c2ccc([N+](=O)[O-])cc2)C(c2ccccc2)=NN1c1ccccc1,n,n
CCN1c2cc(C)ccc2-n2cccc2C12CCN(C(=O)c1ccc(OC)cc1)CC2,n,94.2
c1ccc(-n2ncc3c2CCc2c-3[nH]c3ccccc23)cc1,n,n
O=C(NCCCN1CCOCC1)c1cc2n(n1)CCCN(Cc1ccc(Cl)cc1)C2=O,n,n
COc1ccc(C(=O)Nc2nc(CC(=O)NCc3cccs3)cs2)cc1,n,n
CC(=O)N1CCc2sc(S(=O)(=O)N3CCN(c4ccccc4)CC3)cc2C1,n,n
Cc1ccccc1C1=N/C(=C\c2sccc2C)C(=O)O1,n,n
CCOC(=S)SCc1ccc(C(=O)Oc2ccc(F)cc2F)cc1,n,x
CCCC1CCC2(CCCN2CCOC(=S)Nc2ccccc2Cl)CC1 (stereo not given),n,n
CCOc1ccc(N=c2oc3c(C)ncc(CO)c3cc2C(=O)Nc2cccc(C)c2)cc1,n,n
CC(C)CC(=O)N1CCc2c(c(COCc3ccc(Cl)cc3)nn2C)C1,n,62.6
Oc1c(C(Nc2cccc(C(F)(F)F)c2)c2cccnc2)ccc2cccnc12 (stereo not given),n,99
CC(C)CC1C(=O)N(Cc2cn(Cc3ccco3)nn2)CCS(=O)(=O)N1Cc1ccc(-c2cccc(CO)c2)cc1 (stereo not given),n,59.3
COc1cc(NC(=O)c2ccc(OCc3ccccc3)cc2)ccc1NC(=O)c1ccco1,n,n
COC(=O)c1ccc(CSc2ncc(CO)n2Cc2ccc3c(c2)OCO3)cc1,n,n
O=C(O)c1ccc([N+](=O)[O-])c2c1NC(c1ccc([N+](=O)[O-])cc1)C1CC=CC21 (stereo not given),n,n
c1cn(CCCNc2ncnc3nc[nH]c23)cn1,n,n
COC(=O)CCN1C(=O)c2ccccc2C1=O,n,n
SMILES,Pf apPOL inh,mHTT CaM bind
COc1ccc(Nc2nc(-c3ccccn3)cs2)cc1,n,99.0
CCN(CC)Cc1c(O)ccc2cc(-c3ccc(OC)cc3OC)c(=O)oc12,n,n
COc1ccc(C=C2c3cc([N+](=O)[O-])cc([N+](=O)[O-])c3-c3c2cc([N+](=O)[O-])cc3[N+](=O)[O-])cc1,n,100.0
CCC(C)NC(=O)C1CC(c2ccc(F)c(C)c2)CN(C(=O)c2ccccc2)C1 (stereo not given),n,96
CSc1nnc2c(n1)OC(c1ccc(Br)o1)N(C(C)=O)c1ccccc1-2 (stereo not given),n,n
Cc1c(C(=O)N2CCN(c3ccc(F)cc3)CC2)sc2nc(-c3ccccc3)cn12,n,n
c1coc(CSCc2ccco2)c1,x,n
O=[N+]([O-])c1cccnc1N1CCOCC1,n,n
COc1cc(-c2nc3ccccn3c2N=Cc2cc([N+](=O)[O-])cc([N+](=O)[O-])c2O)ccc1O,n,n
COc1ccc(C=Nc2ccc(I)cc2C)cc1OC,n,n
O=C(CSCc1ccccc1)NCC1CCN(Cc2ccco2)CC1,n,n
O=C(Nc1ccccn1)c1cc(I)ccc1Cl,n,n
CCOc1cc(CNc2ccc3c(c2)CCC3)ccc1O,n,51
O=CN1CCN(C(=O)c2ccc(I)cc2)CC1,n,n
CN(C)C1=C(Nc2cccc(I)c2)C(=O)c2ccccc2C1=O,n,92.0
O=[N+]([O-])c1cccc(C2SCCN2S(=O)(=O)c2ccccc2)c1 (stereo not given),n,n
CC1CCN(CCCNC(=O)c2ccc(-c3nc(-c4ccccc4)no3)cc2)CC1,n,n
COc1cc(C)c(C)cc1S(=O)(=O)Nc1cccc(-c2ccc(N3CCCC3)nn2)c1,n,77
O=C1CCC(=O)N1CCc1cnc[nH]1,n,x
NC1=C(Nc2ccccc2)C(=O)c2ccccc2C1=O,n,93
Brc1ccc(C=Nc2c(-c3ccco3)nc3ccccn23)cc1,n,n
O=C(Cn1cnc2scc(-c3ccccc3)c2c1=O)NCc1ccco1,n,n
COc1ccc(NC(=O)c2cc([N+](=O)[O-])ccc2N2CCOCC2)cc1,n,n
CCc1ccc(S(=O)(=O)N=C2C=C(Nc3cccc(C(=O)O)c3)C(=O)c3ccccc32)cc1,n,80
Cc1ccccc1Cn1c(CN2CCC(C(=O)NCc3ccco3)CC2)cc2ccccc21,n,86.4
Cc1cccc(N2CC(C(=O)NCc3ccccn3)CC2=O)c1 (stereo not given),n,60.6
